Assay [1] in a line: ATG_XTT_Cytotoxicity: Cytotoxicity Assessment in the Attagene TRANS-FACTORIAL HepG2 Assay (AID 2283584). Summed up: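 HepG2 cells transiently transfected with GAL4-UAS multiple reporter units, dosed 24 h; cytotoxicity read by XTT as loss of signal versus DMSO baseline.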
In assay [2] the target is Cellular tumor antigen p53 (Homo sapiens) (UniProt P04637). The assay is described as follows: TOX21_p53_BLA_p4_ratio: Tox21 HCT-116 p53 Agonism Beta-lactamase Assay, Ratio, Phase 4 (AID 2283601). A digest of the protocol:
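Signal is the blue/green (460nm/530nm) ratio of cleaved versus uncleaved CCF4-AM substrate, read after 2 h substrate loading. Cells were HCT116 carrying the p53-responsive beta-lactamase reporter, dosed 16 h at 37C, 5% CO2; CellTiter-Glo measured in parallel.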

Assay [3] is described as follows: TOX21_p53_BLA_p5_viability: Viability Assessment in the Tox21 HCT-116 p53 Agonism Beta-lactamase Assay, Phase 5 (AID 2283600). A digest of the protocol:
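HCT-116 p53 beta-lactamase reporter cells, 4000/well, were exposed to compound (pin transfer, 217-fold dilution) for 16 hours at 37C. Cellular ATP was read by CellTiter-Glo luminescence after 30 min at room temperature.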

The target in assay [4] is Cellular tumor antigen p53 (Homo sapiens) (UniProt P04637). The assay is described as follows: TOX21_p53_BLA_p2_ratio: Tox21 HCT-116 p53 Agonism Beta-lactamase Assay, Ratio, Phase 2 (AID 2283592). Summed up:
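HCT-116 cells with p53-responsive beta-lactamase reporter, 4000 cells/well, preincubated 5 h, then compound in DMSO (217-fold dilution) for 16 h at 37C. CCF4-AM substrate 2 h at room temperature; 460/530 nm emission ratio fitted upward versus DMSO.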

Assay [5] shares this target. The assay is described as follows: TOX21_p53_BLA_p3_ratio: Tox21 HCT-116 p53 Agonism Beta-lactamase Assay, Ratio, Phase 3 (AID 2283596). Summed up: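 HCT116 p53-bla cells (4000/well) given compound in DMSO (217-fold dilution) after 5 h, incubated 16 h at 37C. CCF4-AM substrate 2 h at room temperature; 460/530 nm emission ratio, gain fitted against DMSO.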
Assay [6] has the same target. The assay is described as follows: TOX21_p53_BLA_p5_ratio: Tox21 HCT-116 p53 Agonism Beta-lactamase Assay, Ratio, Phase 5 (AID 2283599). Summed up:
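Beta-lactamase reporter ratio (blue 460 nm over green 530 nm, 405 nm excitation) after 2 h CCF4-AM loading, in HCT-116 cells exposed 16 h at 37 C to compounds pinned at 217-fold dilution. Increases relative to DMSO baseline scored.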

Assay [7] can be described thus: TOX21_p53_BLA_p3_viability: Viability Assessment in the Tox21 HCT-116 p53 Agonism Beta-lactamase Assay, Phase 3 (AID 2283593).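 Note: cells exposed to compound for 16 h before reading.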 Summed up:
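Cellular ATP was quantified by CellTiter-Glo luminescence, read after 30 min at room temperature. Beforehand, HCT116 cells (4000/well) received compound 5 h post-seeding, 217-fold diluted from DMSO, then incubated 16 h at 37C.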

A short description of assay [8]: TOX21_p53_BLA_p2_viability: Viability Assessment in the Tox21 HCT-116 p53 Agonism Beta-lactamase Assay, Phase 2 (AID 2283591).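 Note: compound exposure lasted 16 h at 37 °C; actives lower the ATP signal meaning cytotoxicity.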 Summed up: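 Cytotoxicity readout: CellTiter-Glo ATP luminescence, 30 min at room temperature, after the beta-lactamase read. Cells were HCT116 exposed 16 h at 37C to compounds pin-transferred at 217-fold dilution from DMSO stocks.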
Assay [9] can be described thus: TOX21_p53_BLA_p4_viability: Viability Assessment in the Tox21 HCT-116 p53 Agonism Beta-lactamase Assay, Phase 4 (AID 2283597).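 Note: hits lower the luminescence signal meaning cytotoxicity.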 A digest of the protocol:
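HCT-116 p53-bla cells, 4000/well, dosed after 5 h attachment and incubated 16 h at 37 °C, 5% CO2. Viability from CellTiter-Glo ATP luminescence after 30 min at room temperature, taken after the beta-lactamase read; loss of signal indicates cytotoxicity.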

Our source for the outcome and AC50 values is PubChem BioAssay (EPA / NIEHS).

Values joined by “and” are separate entries in the source; they are usually repeats but may differ in a detail not shown here. Equal entries are not always repeated. Results filed as inconclusive are left out. More than one record can exist for a structure, and the calls need not agree. Active and inactive are the calls of the source. Rule for the calls: active = hit-call score of the fitted dose curve at least 0.9, where 1 is the maximum; inconclusive = response in the unintended direction; inactive = score below 0.9.

Chain of Cellular tumor antigen p53 (Homo sapiens) (P04637 whole entry, looked up): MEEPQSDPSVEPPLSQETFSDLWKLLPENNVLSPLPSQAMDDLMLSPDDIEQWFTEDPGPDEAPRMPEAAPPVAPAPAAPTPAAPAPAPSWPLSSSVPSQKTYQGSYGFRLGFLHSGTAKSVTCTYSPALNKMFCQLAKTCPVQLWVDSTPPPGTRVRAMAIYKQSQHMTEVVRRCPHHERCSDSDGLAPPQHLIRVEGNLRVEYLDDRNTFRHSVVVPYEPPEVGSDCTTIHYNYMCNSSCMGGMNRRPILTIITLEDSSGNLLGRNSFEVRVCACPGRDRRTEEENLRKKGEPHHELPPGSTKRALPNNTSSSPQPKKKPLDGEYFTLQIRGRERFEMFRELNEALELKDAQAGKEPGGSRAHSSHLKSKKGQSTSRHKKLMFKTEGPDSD

For the compound `O=C(O)c1cc(C(=O)O)cc([N+](=O)[O-])c1`, the compound was called inactive in [1] and in assay [2].

With `CS(=O)(=O)c1ccc(C2=C(c3ccccc3)C(=O)OC2)cc1`, the compound was classed as inactive in assay [1], in assay [3] and in [2].

For `COCCc1ccc(OCC(O)CNC(C)C)cc1` (centres undefined), the compound was classed as inactive in assay [1], in assay [4], in [5], in assay [6] and in assay [2].

Consider `C=CC(=O)OCCC#N`, for which the outcome in assay [1], in assay [7], in [6], in assay [3] and in [2] was inactive.

The term AC50 denotes the midpoint of the concentration-response curve, whichever way the signal moves. As to `N[C@@H](Cc1cc(I)c(Oc2cc(I)c(O)c(I)c2)c(I)c1)C(=O)O`, the call in [8], in assay [4], in assay [7], in [5], in assay [9] and in [3] was inactive. Also, the AC50 in assay [4] was 43.6 µM (active); in assay [9] it was 37 µM (active); in [6], 39.3 µM (active).

On to `CC(C)Nc1nc(N)nc(Cl)n1`, for which the compound was classed as inactive in assay [1] and in assay [2].

`CCC1(C)NC(=O)NC1=O` (centres undefined): the call in assay [8], in assay [4] and in assay [7] was inactive.

For the compound `N#Cc1ccc(CC(=O)c2cccc(C(F)(F)F)c2)cc1`, the outcome in assay [1], in assay [5], in assay [6], in [3] and in [2] was inactive.

As for `CCCCC1CCC(O)CC1` (centres undefined), the outcome in [1], in assay [4], in assay [5] and in assay [3] was inactive. For the same compound, the AC50 in [6] was 83.6 µM (active).

Turning to `Nc1ccc(NCCO)c([N+](=O)[O-])c1`, the call in [1], in assay [4], in [9], in assay [6] and in assay [2] was inactive.

As to `CC1=CC[C@@]23C[C@@H]1C(C)(C)[C@@H]2CC[C@H]3C`, the call in assay [1] and in [3] was inactive.

Consider `C=C1CC[C@H](O)C/C1=C/C=C1\CCC[C@]2(C)[C@@H]([C@H](C)/C=C/[C@H](C)C(C)C)CC[C@@H]12`, for which the AC50 in [8] was 71.1 µM (active); in assay [4], 76.4 µM (active) and 45.8 µM (active); in assay [7], 61.1 µM (active) and 45.8 µM (active) and 42.2 µM (active); in [9], 45.8 µM (active); in [6], 70.5 µM (active); in assay [3], 79.6 µM (active). Also, the result in assay [8], in assay [4], in [5], in assay [9], in assay [6] and in assay [3] was inactive. For the same compound, the result in assay [2] was inactive.

For `COS(=O)(=O)O`, the compound was called inactive in [1], in assay [3] and in [2].

Turning to `CCCC(=O)c1ccccc1`, the compound was classed as inactive in assay [8], in [4], in [7], in assay [5], in [9] and in assay [6].

Take `CC[N+](C)(CC)CC`: the compound was called inactive in assay [1], in assay [4], in [6] and in assay [2].

For `CCCCC(CC)COC(=O)c1ccc(O)cc1` (centres undefined), the half-maximal activity concentration (AC50) is 41.9 µM (active) and 67.8 µM (active) in assay [8]; 76.7 µM (active) and 74.7 µM (active) in assay [4]; 84.1 µM (active) in assay [7]; 72.6 µM (active) and 85.1 µM (active) in [5]; 72.2 µM (active) and 45.9 µM (active) in assay [9]; 69.4 µM (active) and 62.4 µM (active) in assay [6]. The AC50 was 56.6 µM (active) and 66.6 µM (active) in assay [3]; 86 µM (active) and 72.3 µM (active) in [2]. Further, the result in [7] was inactive.

`CCCC[O][Al]([O]CCCC)[O]CCCC`: the compound was called inactive in assay [1], in assay [4], in assay [5], in [9], in assay [6] and in assay [2].

`C[C@@H]1CCN(C(=O)[C@H](CCCN=C(N)N)NS(=O)(=O)c2cccc3c2NC[C@H](C)C3)[C@@H](C(=O)O)C1`: the outcome in assay [1], in assay [4], in assay [5], in assay [6], in assay [3] and in assay [2] was inactive.

On to `CCCC(=O)C(CC)Sc1ccoc1C` (centres undefined), for which the result in assay [1], in assay [7], in assay [5], in assay [9], in [3] and in assay [2] was inactive.

Consider `[O-]n1ccccc1=S.[O-]n1ccccc1=S.[Zn+2]`, for which the AC50 in assay [8] is 14.3 µM (active) [middle of 4 runs]; in assay [4], 33.8 µM (active) [middle of 4 runs]; in assay [7], 20.3 µM (active) [middle of 4 runs]; in [5], 35.7 µM (active) [middle of 4 runs]; in assay [9], 15.4 µM (active) [middle of 4 runs]; in [6], 24.8 µM (active) [middle of 4 runs]. In addition, in assay [3], the concentration at half-maximal activity (AC50) was 19.1 µM (active) [middle of 4 runs].

For the compound `CCCCOC(=O)CCCCCCCC(=O)OCCCC`, the outcome in assay [1], in assay [4] and in assay [6] was inactive.

Regarding `CCOc1ccc(N=Nc2ccc(C=Cc3ccc(N=Nc4ccc(OCC)cc4)cc3S(=O)(=O)O)c(S(=O)(=O)O)c2)cc1`, the result in [1], in [7], in assay [3] and in assay [2] was inactive.

As for `C=C(C)C(=O)OCC(CC)(COC(=O)C(=C)C)COC(=O)C(=C)C`, the compound was classed as inactive in [8], in assay [4], in [7], in assay [5], in [9] and in [6].

In the case of `CCCSc1ccc2nc(NC(=O)OC)[nH]c2c1`, the compound was called inactive in assay [8], in [7], in assay [9] and in [3]. The AC50 in assay [4] is 336 nM (active) and 247 nM (active); in assay [5], 394 nM (active) and 199 nM (active); in assay [6], 373 nM (active) and 193 nM (active).

With `CC(=O)O[C@H]1C[C@@H]2CC[C@@]1(C)C2(C)C`, the result in assay [1], in [4], in assay [5], in [6] and in assay [3] was inactive.

With `CC1=NN(c2ccc(S(=O)(=O)O)cc2)C(=O)C1`, the compound was called inactive in assay [1], in assay [4], in assay [5], in [6] and in assay [3].

Turning to `CCCC(=O)OCCc1ccccc1`, the compound was classed as inactive in assay [1], in [5], in assay [6] and in [2].

As for `CCCCCCC(CO)CCCC` (centres undefined), the compound was classed as inactive in assay [1], in assay [4], in assay [5], in [6] and in assay [2].

As to `CCCN(CCC)S(=O)(=O)c1ccc(C(=O)O)cc1`, the outcome in assay [8], in [4], in assay [7], in assay [5], in assay [9] and in [6] was inactive. In assay [3], the outcome was inactive.

In the case of `CCN(CCN)c1cccc(C)c1`, the compound was called inactive in [8], in [4], in assay [7], in assay [5], in [9] and in [6]. In [3], the call was inactive.

Regarding `Cc1cc(S(=O)(=O)O)ccc1N=Nc1c(O)ccc2ccccc12`, the outcome in [1], in assay [4], in [5], in assay [9] and in assay [3] was inactive.

Consider `CC(C)(CO)[C@@H](O)C(=O)NCCC(=O)O`, for which the compound was classed as inactive in [1], in assay [4], in assay [5] and in assay [6].

On to `O=C(O)COCC(=O)O`, for which the outcome in [1], in assay [4], in assay [5] and in assay [3] was inactive.

Consider `C=C(C)C(=O)OCCOCCOCCOCCOC(=O)C(=C)C`, for which the call in [8], in [4], in assay [7], in assay [5], in [9] and in assay [3] was inactive.

As for `COC(C)(C)CCCC(C)CC=O` (centres undefined), the compound was called inactive in assay [8], in assay [4], in assay [5], in assay [6], in assay [3] and in [2].
